# What was measured:
# Test in all cases: DAPPL (digital affinity profiling via proximity ligation, sequencing); 10 mM Tris-HCl pH 7.5, 50 mM NaCl, 1 mM DTT, 4% glycerol, room temperature, 30 min; GST-TFs on glutathione beads, 16-mer random dsDNA library, 0.1% formaldehyde crosslink after washing; high values mean tight binding
# FEV = target: T1, FEV (Homo sapiens, UniProt Q99581 1-238); conditions: protein: recombinant; tags: N-terminal GST; dsDNA, one strand shown
# T1 sequence: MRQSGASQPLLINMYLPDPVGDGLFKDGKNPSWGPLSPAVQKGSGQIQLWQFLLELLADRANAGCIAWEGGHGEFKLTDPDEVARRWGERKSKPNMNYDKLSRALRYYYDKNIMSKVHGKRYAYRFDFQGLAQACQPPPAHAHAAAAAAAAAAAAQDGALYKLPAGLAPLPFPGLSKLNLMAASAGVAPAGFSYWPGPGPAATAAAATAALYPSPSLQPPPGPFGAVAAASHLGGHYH
# Procedure, shortened: (§1)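 In yeast, human transcription factors were expressed with a GST fusion, then pulled down on glutathione beads and given DNA barcodes. Pooled with a tag-only sample, they were exposed to 200 nmole of a 16-mer random double-stranded DNA library (Tris/NaCl/DTT/glycerol buffer, room temperature, 30 min), washed, crosslinked with 0.1% formaldehyde, proximity-ligated using BsaI/T4 ligase for 1 h at 37 °C, PCR-amplified and read on an Illumina NextSeq500. Each hexamer's frequency of reads for a factor, divided by the matching frequency for the tag-only sample, gives the binding signal.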
# ETV5 = ETV5 (Homo sapiens, UniProt P41161 1-510); conditions: protein: recombinant; tags: N-terminal GST; dsDNA, one strand shown
# Sequence of ETV5 (P41161 whole entry): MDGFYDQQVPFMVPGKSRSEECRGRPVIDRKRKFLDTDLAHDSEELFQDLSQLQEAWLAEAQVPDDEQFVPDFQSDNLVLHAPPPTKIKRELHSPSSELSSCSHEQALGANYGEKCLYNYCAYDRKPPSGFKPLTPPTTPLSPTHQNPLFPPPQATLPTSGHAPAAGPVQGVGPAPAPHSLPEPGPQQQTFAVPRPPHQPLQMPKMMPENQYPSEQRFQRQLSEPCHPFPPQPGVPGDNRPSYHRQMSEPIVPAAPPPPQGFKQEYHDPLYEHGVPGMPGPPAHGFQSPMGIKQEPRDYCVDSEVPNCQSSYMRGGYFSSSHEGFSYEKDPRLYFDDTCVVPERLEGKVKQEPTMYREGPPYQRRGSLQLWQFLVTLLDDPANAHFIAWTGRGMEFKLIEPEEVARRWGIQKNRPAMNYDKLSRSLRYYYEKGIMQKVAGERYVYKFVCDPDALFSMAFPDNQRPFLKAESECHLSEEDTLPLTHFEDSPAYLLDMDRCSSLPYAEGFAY
# Procedure, shortened: as §1
# HSF1 = HSF1 (Homo sapiens, UniProt Q00613 1-529); conditions: protein: recombinant; tags: N-terminal GST; chain copies: 3; dsDNA, one strand shown
# Sequence of HSF1 (Q00613 whole entry): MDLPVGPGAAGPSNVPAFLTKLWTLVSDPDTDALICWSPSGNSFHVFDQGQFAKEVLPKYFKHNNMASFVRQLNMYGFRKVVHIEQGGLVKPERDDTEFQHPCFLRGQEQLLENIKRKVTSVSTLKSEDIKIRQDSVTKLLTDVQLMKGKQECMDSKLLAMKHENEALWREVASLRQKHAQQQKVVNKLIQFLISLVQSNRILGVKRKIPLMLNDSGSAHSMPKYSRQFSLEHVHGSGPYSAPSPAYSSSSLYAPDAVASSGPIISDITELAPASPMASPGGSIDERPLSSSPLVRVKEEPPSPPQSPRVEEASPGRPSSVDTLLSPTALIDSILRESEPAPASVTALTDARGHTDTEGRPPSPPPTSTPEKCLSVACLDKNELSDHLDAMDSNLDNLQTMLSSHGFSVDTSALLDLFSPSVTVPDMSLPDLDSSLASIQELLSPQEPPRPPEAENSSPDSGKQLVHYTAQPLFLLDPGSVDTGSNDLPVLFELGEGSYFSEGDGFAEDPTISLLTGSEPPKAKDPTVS
# Procedure, shortened: as §1
# SPIC = target: T2, SPIC (Homo sapiens, UniProt Q8N5J4 1-248); conditions: protein: recombinant; tags: N-terminal GST; dsDNA, one strand shown
# T2 sequence: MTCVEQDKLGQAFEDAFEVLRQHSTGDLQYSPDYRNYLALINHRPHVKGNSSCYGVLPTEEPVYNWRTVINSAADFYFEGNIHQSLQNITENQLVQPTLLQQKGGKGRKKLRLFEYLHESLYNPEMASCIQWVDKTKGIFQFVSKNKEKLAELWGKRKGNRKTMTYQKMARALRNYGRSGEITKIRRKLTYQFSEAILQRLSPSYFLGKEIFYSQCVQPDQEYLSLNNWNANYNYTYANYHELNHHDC
# Procedure, shortened: as §1
# ELF4 = ELF4 (Homo sapiens, UniProt Q99607 1-663); conditions: protein: recombinant; tags: N-terminal GST; dsDNA, one strand shown
# Sequence of ELF4 (Q99607 whole entry): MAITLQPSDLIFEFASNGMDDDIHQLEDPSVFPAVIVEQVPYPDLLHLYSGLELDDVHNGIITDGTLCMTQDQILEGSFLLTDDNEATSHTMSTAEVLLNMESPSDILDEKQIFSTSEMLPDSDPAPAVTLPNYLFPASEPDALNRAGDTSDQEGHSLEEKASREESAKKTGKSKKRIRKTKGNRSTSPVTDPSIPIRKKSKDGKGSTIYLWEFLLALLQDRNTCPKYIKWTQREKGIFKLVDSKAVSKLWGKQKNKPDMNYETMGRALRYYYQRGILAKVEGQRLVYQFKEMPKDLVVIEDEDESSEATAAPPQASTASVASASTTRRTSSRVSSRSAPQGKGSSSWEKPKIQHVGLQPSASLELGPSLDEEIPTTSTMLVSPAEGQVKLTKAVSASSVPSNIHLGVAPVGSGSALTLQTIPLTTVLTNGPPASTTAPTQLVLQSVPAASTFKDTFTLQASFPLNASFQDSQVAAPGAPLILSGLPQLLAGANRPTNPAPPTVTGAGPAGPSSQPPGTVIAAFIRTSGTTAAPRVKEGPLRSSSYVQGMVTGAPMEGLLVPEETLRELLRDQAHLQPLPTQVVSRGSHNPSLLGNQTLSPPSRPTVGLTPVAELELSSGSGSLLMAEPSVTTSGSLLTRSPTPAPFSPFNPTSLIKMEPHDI
# Procedure, shortened: as §1
# ELK4 = target: T3, ELK4 (Homo sapiens, UniProt P28324-2 1-405); conditions: protein: recombinant; tags: N-terminal GST; dsDNA, one strand shown
# T3 sequence: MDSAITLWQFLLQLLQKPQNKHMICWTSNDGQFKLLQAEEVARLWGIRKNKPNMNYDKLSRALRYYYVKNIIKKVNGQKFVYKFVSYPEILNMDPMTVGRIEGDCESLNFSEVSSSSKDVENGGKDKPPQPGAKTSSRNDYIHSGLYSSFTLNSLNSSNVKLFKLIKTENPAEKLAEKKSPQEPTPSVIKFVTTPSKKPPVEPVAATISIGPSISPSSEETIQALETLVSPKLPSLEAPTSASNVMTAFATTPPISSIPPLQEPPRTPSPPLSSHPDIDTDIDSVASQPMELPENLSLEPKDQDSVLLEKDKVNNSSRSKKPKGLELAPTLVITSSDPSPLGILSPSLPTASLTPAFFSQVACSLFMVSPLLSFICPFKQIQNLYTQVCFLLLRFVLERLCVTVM
# Procedure, shortened: as §1
# ETV2 = target: T4, ETV2 (Homo sapiens, UniProt O00321 1-342); conditions: protein: recombinant; tags: N-terminal GST; dsDNA, one strand shown
# T4 sequence: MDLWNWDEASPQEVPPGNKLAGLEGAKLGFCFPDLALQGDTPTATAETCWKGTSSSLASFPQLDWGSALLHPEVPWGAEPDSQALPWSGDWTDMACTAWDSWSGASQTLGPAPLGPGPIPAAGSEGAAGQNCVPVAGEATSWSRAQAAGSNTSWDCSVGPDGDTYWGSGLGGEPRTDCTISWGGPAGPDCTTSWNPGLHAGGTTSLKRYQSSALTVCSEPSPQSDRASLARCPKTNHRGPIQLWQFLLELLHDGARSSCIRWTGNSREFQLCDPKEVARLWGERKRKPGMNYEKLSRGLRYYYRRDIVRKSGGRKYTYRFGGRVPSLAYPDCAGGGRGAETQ
# Procedure, shortened: as §1
# ELF3 = target: T5, ELF3 (Homo sapiens, UniProt P78545 1-371); conditions: protein: recombinant; tags: N-terminal GST; dsDNA, one strand shown
# T5 sequence: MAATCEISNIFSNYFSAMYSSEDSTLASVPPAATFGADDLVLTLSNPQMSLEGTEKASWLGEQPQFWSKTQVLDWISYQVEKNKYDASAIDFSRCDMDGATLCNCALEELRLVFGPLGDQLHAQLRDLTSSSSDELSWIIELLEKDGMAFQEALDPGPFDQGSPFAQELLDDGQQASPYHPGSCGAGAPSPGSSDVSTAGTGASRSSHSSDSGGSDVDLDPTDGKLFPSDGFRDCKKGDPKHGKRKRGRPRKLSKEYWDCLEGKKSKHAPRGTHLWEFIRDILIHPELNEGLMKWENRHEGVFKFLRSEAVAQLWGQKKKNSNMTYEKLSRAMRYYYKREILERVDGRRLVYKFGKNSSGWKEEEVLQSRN
# Procedure, shortened: as §1
# CRX = CRX (Homo sapiens, UniProt O43186 1-299); conditions: protein: recombinant; tags: N-terminal GST; dsDNA, one strand shown
# Sequence of CRX (O43186 whole entry): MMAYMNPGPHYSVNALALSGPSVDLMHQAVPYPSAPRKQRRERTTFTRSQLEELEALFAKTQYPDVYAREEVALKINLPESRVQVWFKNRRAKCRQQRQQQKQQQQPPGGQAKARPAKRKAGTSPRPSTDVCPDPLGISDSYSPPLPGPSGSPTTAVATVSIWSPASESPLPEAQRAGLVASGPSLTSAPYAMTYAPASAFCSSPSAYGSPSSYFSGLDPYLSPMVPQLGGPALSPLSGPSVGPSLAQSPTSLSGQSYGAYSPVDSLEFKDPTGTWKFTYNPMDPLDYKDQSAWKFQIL
# Procedure, shortened: as §1
# ETV1 = ETV1 (Homo sapiens, UniProt P50549 1-477); conditions: protein: recombinant; tags: N-terminal GST; dsDNA, one strand shown
# Sequence of ETV1 (P50549 whole entry): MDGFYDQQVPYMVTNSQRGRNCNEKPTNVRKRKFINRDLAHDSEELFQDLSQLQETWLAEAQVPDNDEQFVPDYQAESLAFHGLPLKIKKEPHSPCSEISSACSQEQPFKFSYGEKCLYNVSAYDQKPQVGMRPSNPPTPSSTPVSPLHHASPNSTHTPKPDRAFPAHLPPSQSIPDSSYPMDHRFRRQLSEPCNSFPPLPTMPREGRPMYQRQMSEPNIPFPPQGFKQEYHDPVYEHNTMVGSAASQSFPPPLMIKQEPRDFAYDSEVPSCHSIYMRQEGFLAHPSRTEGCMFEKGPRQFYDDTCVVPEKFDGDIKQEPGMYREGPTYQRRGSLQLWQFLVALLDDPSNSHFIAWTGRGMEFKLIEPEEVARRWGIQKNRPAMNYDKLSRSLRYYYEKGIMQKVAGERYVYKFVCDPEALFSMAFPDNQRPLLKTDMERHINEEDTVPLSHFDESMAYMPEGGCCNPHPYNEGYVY
# Procedure, shortened: as §1
# ERF = target: T6, ERF (Homo sapiens, UniProt P50548 1-548); conditions: protein: recombinant; tags: N-terminal GST; dsDNA, one strand shown
# T6 sequence: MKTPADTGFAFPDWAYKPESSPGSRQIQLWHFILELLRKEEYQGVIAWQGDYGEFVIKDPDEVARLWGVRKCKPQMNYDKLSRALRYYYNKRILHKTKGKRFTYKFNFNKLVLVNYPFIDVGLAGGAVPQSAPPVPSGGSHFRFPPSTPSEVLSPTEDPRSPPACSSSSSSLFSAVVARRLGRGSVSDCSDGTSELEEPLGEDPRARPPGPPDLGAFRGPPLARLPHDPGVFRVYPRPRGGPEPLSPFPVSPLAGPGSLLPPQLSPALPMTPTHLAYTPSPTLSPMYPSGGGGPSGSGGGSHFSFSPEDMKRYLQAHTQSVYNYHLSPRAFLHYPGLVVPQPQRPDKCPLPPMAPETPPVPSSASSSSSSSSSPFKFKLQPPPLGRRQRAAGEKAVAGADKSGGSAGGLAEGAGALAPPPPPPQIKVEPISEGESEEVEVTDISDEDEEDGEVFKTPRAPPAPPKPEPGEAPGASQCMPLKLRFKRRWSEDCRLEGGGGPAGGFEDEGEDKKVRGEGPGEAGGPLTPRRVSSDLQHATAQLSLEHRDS
# Procedure, shortened: as §1
# ETV3L = target: T7, ETV3L (Homo sapiens, UniProt Q6ZN32 1-361); conditions: protein: recombinant; tags: N-terminal GST; dsDNA, one strand shown
# T7 sequence: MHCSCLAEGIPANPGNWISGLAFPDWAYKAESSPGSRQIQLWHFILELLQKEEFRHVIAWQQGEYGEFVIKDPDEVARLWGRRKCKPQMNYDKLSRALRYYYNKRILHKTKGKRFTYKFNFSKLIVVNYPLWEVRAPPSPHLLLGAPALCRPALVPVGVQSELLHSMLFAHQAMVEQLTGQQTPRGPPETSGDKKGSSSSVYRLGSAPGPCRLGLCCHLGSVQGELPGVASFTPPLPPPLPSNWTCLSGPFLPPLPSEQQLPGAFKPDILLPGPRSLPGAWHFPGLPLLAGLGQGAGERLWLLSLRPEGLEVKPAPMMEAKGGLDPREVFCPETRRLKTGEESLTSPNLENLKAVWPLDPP
# Procedure, shortened: as §1
# ETS2 = target: T8, ETS2 (Homo sapiens, UniProt P15036 1-469); conditions: protein: recombinant; tags: N-terminal GST; dsDNA, one strand shown
# T8 sequence: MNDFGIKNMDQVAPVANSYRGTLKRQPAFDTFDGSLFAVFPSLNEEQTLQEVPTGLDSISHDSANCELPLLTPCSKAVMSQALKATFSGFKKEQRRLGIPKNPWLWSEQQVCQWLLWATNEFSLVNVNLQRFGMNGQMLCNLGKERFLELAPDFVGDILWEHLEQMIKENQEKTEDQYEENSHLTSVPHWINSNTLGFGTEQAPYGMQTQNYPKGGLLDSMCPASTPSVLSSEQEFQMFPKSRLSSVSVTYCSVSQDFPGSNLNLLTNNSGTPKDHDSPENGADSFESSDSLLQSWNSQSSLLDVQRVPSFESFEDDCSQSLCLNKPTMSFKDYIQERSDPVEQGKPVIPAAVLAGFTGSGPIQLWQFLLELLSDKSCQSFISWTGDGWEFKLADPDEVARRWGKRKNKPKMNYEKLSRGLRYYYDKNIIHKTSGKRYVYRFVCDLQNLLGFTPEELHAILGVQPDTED
# Procedure, shortened: as §1
# SPDEF = target: T9, SPDEF (Homo sapiens, UniProt O95238 1-335); conditions: protein: recombinant; tags: N-terminal GST; dsDNA, one strand shown
# T9 sequence: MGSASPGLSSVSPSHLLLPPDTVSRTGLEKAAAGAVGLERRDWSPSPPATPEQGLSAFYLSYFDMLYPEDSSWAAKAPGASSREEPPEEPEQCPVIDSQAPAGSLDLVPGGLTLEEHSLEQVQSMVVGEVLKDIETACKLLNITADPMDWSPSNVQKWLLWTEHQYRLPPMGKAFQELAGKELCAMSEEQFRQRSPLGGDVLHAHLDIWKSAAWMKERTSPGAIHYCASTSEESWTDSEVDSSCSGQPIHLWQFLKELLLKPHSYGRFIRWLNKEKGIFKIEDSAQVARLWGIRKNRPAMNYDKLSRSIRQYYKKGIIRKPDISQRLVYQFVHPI
# Procedure, shortened: as §1
# ETV7 = target: T10, ETV7 (Homo sapiens, UniProt Q9Y603 1-341); conditions: protein: recombinant; tags: N-terminal GST; dsDNA, one strand shown
# T10 sequence: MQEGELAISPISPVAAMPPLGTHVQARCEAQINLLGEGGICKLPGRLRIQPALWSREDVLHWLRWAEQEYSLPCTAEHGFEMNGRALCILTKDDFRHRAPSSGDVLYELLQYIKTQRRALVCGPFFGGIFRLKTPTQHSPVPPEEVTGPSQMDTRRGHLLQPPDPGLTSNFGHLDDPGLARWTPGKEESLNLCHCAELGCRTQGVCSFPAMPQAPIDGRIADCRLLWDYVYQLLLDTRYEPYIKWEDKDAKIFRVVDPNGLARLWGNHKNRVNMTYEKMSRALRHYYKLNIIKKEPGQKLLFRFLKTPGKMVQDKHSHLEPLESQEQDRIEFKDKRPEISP
# Procedure, shortened: as §1
# ELF5 = target: T11, ELF5 (Homo sapiens, UniProt Q9UKW6-2 1-255); conditions: protein: recombinant; tags: N-terminal GST; dsDNA, one strand shown
# T11 sequence: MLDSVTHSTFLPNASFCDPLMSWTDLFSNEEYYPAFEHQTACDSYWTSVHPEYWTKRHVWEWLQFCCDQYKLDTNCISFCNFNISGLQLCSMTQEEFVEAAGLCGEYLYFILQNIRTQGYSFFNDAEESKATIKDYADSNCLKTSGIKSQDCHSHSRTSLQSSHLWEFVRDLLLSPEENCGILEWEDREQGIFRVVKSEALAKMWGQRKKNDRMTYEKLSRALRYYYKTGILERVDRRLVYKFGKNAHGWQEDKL
# Procedure, shortened: as §1
# ETV3 = target: T12, ETV3 (Homo sapiens, UniProt P41162-2 1-143); conditions: protein: recombinant; tags: N-terminal GST; dsDNA, one strand shown
# T12 sequence: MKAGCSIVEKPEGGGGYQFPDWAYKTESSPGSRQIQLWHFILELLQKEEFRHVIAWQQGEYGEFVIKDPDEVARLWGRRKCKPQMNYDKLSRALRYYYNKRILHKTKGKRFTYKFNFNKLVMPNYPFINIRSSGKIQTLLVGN
# Procedure, shortened: as §1
# ETV6 = ETV6 (Homo sapiens, UniProt P41212 1-452); conditions: protein: recombinant; tags: N-terminal GST; dsDNA, one strand shown
# Sequence of ETV6 (P41212 whole entry): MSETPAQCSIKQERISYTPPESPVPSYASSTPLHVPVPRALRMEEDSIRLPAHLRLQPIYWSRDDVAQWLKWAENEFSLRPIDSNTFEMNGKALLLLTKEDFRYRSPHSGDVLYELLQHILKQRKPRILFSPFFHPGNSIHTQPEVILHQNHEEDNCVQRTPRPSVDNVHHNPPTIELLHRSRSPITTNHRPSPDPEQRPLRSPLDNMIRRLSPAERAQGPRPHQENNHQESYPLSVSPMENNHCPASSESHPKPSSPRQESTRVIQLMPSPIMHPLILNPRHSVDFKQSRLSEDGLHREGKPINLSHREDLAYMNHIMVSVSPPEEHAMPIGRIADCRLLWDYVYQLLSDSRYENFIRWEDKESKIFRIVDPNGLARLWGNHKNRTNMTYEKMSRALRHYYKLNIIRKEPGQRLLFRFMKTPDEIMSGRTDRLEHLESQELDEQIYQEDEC
# Procedure, shortened: as §1
sequence,measurement,setting,value
TTTATG,binding signal,FEV,"1.26 fold enrichment (6-mer frequency, TF over GST control)"
same,binding signal,ETV5,"1.36 fold enrichment (6-mer frequency, TF over GST control)"
same,binding signal,HSF1,"1.37 fold enrichment (6-mer frequency, TF over GST control)"
same,binding signal,SPIC,"1.5 fold enrichment (6-mer frequency, TF over GST control)"
same,binding signal,ELF4,"1.21 fold enrichment (6-mer frequency, TF over GST control)"
same,binding signal,ELK4,"1.16 fold enrichment (6-mer frequency, TF over GST control)"
same,binding signal,ETV2,"1.34 fold enrichment (6-mer frequency, TF over GST control)"
same,binding signal,ELF3,"1.37 fold enrichment (6-mer frequency, TF over GST control)"
same,binding signal,CRX,"1.74 fold enrichment (6-mer frequency, TF over GST control)"
same,binding signal,ETV1,"1.32 fold enrichment (6-mer frequency, TF over GST control)"
same,binding signal,ERF,"1.31 fold enrichment (6-mer frequency, TF over GST control)"
same,binding signal,ETV3L,"1.36 fold enrichment (6-mer frequency, TF over GST control)"
same,binding signal,ETS2,"1.32 fold enrichment (6-mer frequency, TF over GST control)"
same,binding signal,SPDEF,"1.29 fold enrichment (6-mer frequency, TF over GST control)"
same,binding signal,ETV7,"1.32 fold enrichment (6-mer frequency, TF over GST control)"
same,binding signal,ELF5,"1.29 fold enrichment (6-mer frequency, TF over GST control)"
same,binding signal,ETV3,"1.36 fold enrichment (6-mer frequency, TF over GST control)"
same,binding signal,ETV6,"1.33 fold enrichment (6-mer frequency, TF over GST control)"

# — article PMC7862700, “An all-to-all approach to the identification of sequence-specific readers for epigenetic DNA modifications on cytosine”
